Whole data set: some 33,000 sequences, median “E-score (-0.5 to 0.5)” near -0.016, cut for the highest 2% near 0.3. The entries come from a sample that favours the highest values as a whole.
The sequences below were run against T1, Yer184c (UniProt P39961) (assay: PBM E-score (8-mer binding enrichment) (E-score (-0.5 to 0.5)); higher = stronger / more preferred TF binding). Conditions: protein concentration: 100 nM; construct: GST-full length.
T1 sequence: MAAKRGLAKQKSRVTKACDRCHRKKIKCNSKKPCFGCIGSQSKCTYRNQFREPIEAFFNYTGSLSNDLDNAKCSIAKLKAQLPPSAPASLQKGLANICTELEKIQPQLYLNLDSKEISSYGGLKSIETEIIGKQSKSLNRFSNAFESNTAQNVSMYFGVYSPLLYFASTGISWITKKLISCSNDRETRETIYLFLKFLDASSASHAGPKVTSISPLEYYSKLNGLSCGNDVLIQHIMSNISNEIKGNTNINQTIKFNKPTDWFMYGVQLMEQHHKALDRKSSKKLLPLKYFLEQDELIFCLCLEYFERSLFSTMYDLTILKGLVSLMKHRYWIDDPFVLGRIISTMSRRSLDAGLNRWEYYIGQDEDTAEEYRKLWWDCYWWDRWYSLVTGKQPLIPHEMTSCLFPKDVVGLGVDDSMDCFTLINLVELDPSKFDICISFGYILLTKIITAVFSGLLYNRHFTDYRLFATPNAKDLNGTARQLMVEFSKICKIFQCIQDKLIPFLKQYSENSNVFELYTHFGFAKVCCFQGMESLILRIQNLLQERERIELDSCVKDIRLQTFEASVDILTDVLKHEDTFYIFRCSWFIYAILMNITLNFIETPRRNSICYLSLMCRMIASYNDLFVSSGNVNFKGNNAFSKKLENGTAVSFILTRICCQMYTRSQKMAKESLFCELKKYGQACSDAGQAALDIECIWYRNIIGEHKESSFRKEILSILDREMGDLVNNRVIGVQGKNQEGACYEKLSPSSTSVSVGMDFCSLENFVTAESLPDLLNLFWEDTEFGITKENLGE
How it was run: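 Universal all-10-mer Agilent arrays, fresh or stripped once, were converted to double-stranded form by primer extension. GST-tagged yeast transcription factors from PURExpress in vitro transcription/translation, full-length or DNA-binding domain only, were applied at about 100-200 nM and detected with fluorescent anti-GST. After masliner normalisation, the Universal PBM Analysis Suite scored each ungapped eight-base word together with its reverse complement by E-score.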

Sequence | PBM E-score
AATCTCCG | 0.3
CGCTTATA | 0.0756
ATATTAAA | 0.368
CTGTGTTC | 0.093
AATGCCGG | 0.35
ACCCGGAA | 0.346
GTCGGGAA | 0.0333
CCGGGTTC | 0.356
AATTCCAT | 0.0965
AGCGGTGC | -0.168
CCCGGAAG | 0.259
AGCGGAAC | 0.194
CACCCCGC | 0.0453
CAGCCGAA | 0.229
CTCGCTTC | -0.0232
ATCGGCAG | 0.247
CATAATTA | 0.233
GATCTGTA | -0.0435
AATAATAA | 0.285
ATTCCGGG | 0.356
CTAATAAA | 0.0623
CCAGGGTA | -0.174
AAGGGGAC | -0.0399
AGCGCCCG | 0.113
GAACAGCA | 0.123

Sequence | PBM E-score
CGGAGCGC | 0.107
ATCCCTAG | -0.0477
ATTTTTCA | 0.169
AAAACTGC | 0.0178
CCACAGAG | -0.188
GCGGAACA | 0.237
CCGTGCCG | 0.312
CGGTATTA | 0.251
ACTTCCAG | -0.112
TCCGAGAA | 0.324
GATTCGAC | -0.112
ATTGCCAG | -0.0205
AATGTCCG | 0.283
AAAGGAAA | 0.203
AATTATCG | 0.305
AGCTAGAT | -0.104
GGCGGCAC | 0.0696
GACCATCC | -0.237
ATTTCCAG | 0.0278
CAGCGTTA | -0.141
AGCTCGGA | 0.159
CTCCGGGA | 0.205
GGCGGAAC | 0.199
ATCAAGTC | -0.0287
ATTTTTTA | 0.274

Sequence | PBM E-score
ATTTTAAA | 0.331
CTGAGTGA | 0.24
ATGTTCCA | 0.016
ATCGGCAT | 0.267
GCTAGCGA | -0.147
GAGCCGAC | 0.0364
CCCGAAAC | 0.0699
GCTCAAGC | -0.0698
CCGTCCAG | 0.122
CATGCAAC | -0.00764
TCAGGAAA | 0.112
GACCATAA | 0.0623
CATCTCCG | 0.37
CGATACCA | -0.0309
ACGGAAGC | 0.274
ATTGGTGG | -0.0975
CACATCCG | 0.282
CCACCACA | -0.093
GAGGCCCA | -0.319
CCTATACG | -0.267
TCATTAAA | 0.343
AATGGTTA | -0.0173
CCGACTAG | -0.036
GATGCCGC | 0.106
TAAGGTGA | -0.0772

Sequence | PBM E-score
GGTGTTCA | 0.0476
AGCCGGAA | 0.423
TCCCGGAA | 0.391
ATCGCCGC | 0.206
ACGCCGAG | 0.328
CATGCTTA | -0.103
ACCGCATG | 0.0226
ACCGAACT | 0.306
TCCGGACA | 0.431
ATTGCCCA | -0.102
CAAACAGC | -0.0581
CATTCGGG | 0.141
AACCGGTA | 0.0801
AAACGCCG | 0.334
AACTTACG | 0.0113
CCCAAGTC | -0.223
GCCTGTGA | -0.282
TATCTGAA | 0.108
CGGGGATC | 0.0365
CCGAGAAA | 0.351
GCTAGGAA | 0.0829
AGGCCGGA | 0.247
CCACCGGC | 0.146
CACTCCGG | 0.306
ATAGGAGG | -0.285

Sequence | PBM E-score
AGACCTAT | 0.0227
CGGATCCG | 0.445
AAAATTAA | 0.168
TGGGTCAA | -0.147
ATATAAAG | 0.0639
GAAGTACA | 0.0369
ACATCCTG | 0.0484
GAGCCGTA | 0.307
CCATTAAG | -0.0869
ACACGGAA | 0.295
ACCGAAAT | 0.218
GGGCGACC | -0.167
ACGAATGA | 0.189
AGGAATTA | 0.0841
CCACAAGA | 0.0207
GGTCTTGA | -0.0168
AGGAAAAA | 0.168
CGAATGCA | 0.0594
CCGGACCA | 0.297
CTGCCGAC | 0.0291
AATCCGGT | 0.36
GCCAACCC | -0.059
TAGTCTAA | -0.101
GCGAAATA | 0.206
CGGATGGA | 0.207

Sequence | PBM E-score
CGGATCAA | 0.318
GTTCGGGA | 0.226
CGAGAGAG | 0.166
CGCGGCCG | 0.251
CACCCGGA | 0.237
TCTCTTAA | 0.126
AAATATAC | 0.0721
ATGCCGAC | 0.243
TGTTGTAA | 0.148
GGACCACC | -0.116
GGCGATTA | 0.0843
CGTGCGCC | 0.0367
AAGGCCGC | 0.051
AAGCCGGC | 0.374
CCGCCGTA | 0.075
ACACTCCA | -0.127
ACTCATTA | -0.0725
AAACGCCA | 0.089
GATTGCCA | -0.0755
AGCTCCGA | 0.251
ACCGCCGG | 0.291
AGTGTGCA | -0.0513
ATTTCTCG | 0.308
AATAAATG | 0.174
ATAATTAA | 0.323

Sequence | PBM E-score
CCGGTAAC | 0.259
AAAGGCAT | 0.141
GCCGAGTA | 0.262
ATATACCC | 0.021
CCGGTTAA | 0.297
CAGGGGAA | -0.196
GGGATAAC | -0.0432
AATCTGTA | 0.116
CCTGGTAC | -0.0559
CTTCTGAC | -0.218
AGCCCAAG | -0.228
CATCCGCA | 0.108
ATACGGAC | 0.117
AGAACAAG | 0.143
AGATTCCG | 0.338
AATGTTCG | 0.0469
CGGCGCAC | 0.216
GCCGGCGC | 0.406
ACCCGGAG | 0.348
AAACTAGC | -0.093
GAATCTAC | 0.0543
AGTCCGAA | 0.343
GGAAAAAC | 0.124

From the supplement of paper PMC3334620
